TIM10 inh – inhibits growth of TIM10 yeast strain. inhibition, % at 10 µM. S. cerevisiae TIM10 strain growth, BacTiter-Glo luminescence, 24 h. AID 463195. 330,000 tested, 1.4% active;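 active means inhibition of 40% or more at the single tested concentration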;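 further: wild-type TIM10 isogenic control strain grown at permissive 25 °C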
tim10-1 inh – tim10-1 yeast growth inhibition; 330,000 tested, 2.2% active; inhibition, % at 20 µM; S. cerevisiae tim10-1 ts strain growth, BacTiter-Glo, 24 h;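 active means inhibition of at least 40%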;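 further: mutant grown at 25 °C; 0% = DMSO wells with yeast and 100% = wells holding no yeast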
NALP1 inh – NALP1 inhibition. S. cerevisiae NALP1/ASC/caspase-1 growth, X-gal OD620, 72 h. 280,000 tested, 0.61% active. inhibition, % at 10 µM; in the data active means inhibition mostly above about 24%, no sharp cut-off; inactive means mostly below about 32%
SKKanGAS inh – SKKanGAS growth inhibition | S. pyogenes SKKanGAS, kanamycin growth, BacTiter-Glo, 6 h | inhibition, % at 7.5 µM | 300,000 tested, 1.3% active | AID 1662;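 active means mean replicate score, as percent of positive control median, at least 50; inconclusive means mean below 50 but one replicate at or above 50; inactive means mean and every replicate below 50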;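 further: strain carries kanamycin resistance gene driven by streptokinase promoter and grows in 40 µg/ml kanamycin; loss of luminescence reflects streptokinase promoter inhibition or plain growth inhibition; 0% = median of DMSO wells and 100% = positive control at its reference dose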
tim23-1 inh – tim23-1 yeast growth inhibition; S. cerevisiae tim23-1 growth, BacTiter-Glo luminescence, 24 h; inhibition, % at 20 µM; 330,000 tested, 1.3% active; AID 463212;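 active means growth inhibition of the mutant yeast at or above 50%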;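 further: temperature-sensitive mutant grown at 25 °C; plate controls were DMSO-treated mutant yeast for no effect and medium wells lacking yeast for full effect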
PfHsp90 yeast 2 – reduces growth (ATP signal) of yeast expressing P. falciparum Hsp90; S. cerevisiae expressing PfHsp90, BacTiter-Glo ATP, 48 h; yeast lacking PDR1 and PDR3 efflux regulators; inhibition, % at 9.4 µM; 310,000 tested, 0.32% active; AID 504621;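 active means every replicate shows inhibition above about 80%, whatever the replicate mean, limit read from the data; inconclusive means mean inhibition reaches the set limit but some replicate falls short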;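 further: 0% = DMSO neutral controls and 100% = 20 µM radicicol positive controls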
Numbers without * were called inactive; ? = inconclusive; . = no result shown. Hits are enriched below; roughly 4.8% of the tested compounds scored in any of these assays.

SMILES | TIM10 inh | tim10-1 inh | NALP1 inh | SKKanGAS inh | tim23-1 inh | PfHsp90 yeast 2
O=C(N/N=C/c1c(O)n(CCC2=CCCCC2)c(=O)[nH]c1=O)c1ccccc1 | 5.4 | 11.5 | 10.3 | 62.4* | -4.9 | 1.9
COc1ccc(C(=O)CN2CCCCC2)cc1 | 2.5 | -16.9 | 3.5 | . | 9.5 | 31.1
O=C(N/N=C/c1c(O)n(CCC2=CCCCC2)c(=S)[nH]c1=O)c1ccccc1 | 15.6 | 2.5 | 26.9 | 97.2* | 26.4 | 0.4
CCCC1COC(Cn2cncn2)(c2ccc(Cl)cc2Cl)O1 (stereo not drawn) | -47.4 | -46.2 | 21.9 | 0.1 | -402.1 | 106.6*
CCCCn1c(=O)c(C(=O)NCc2ccncc2)c(O)c2ccccc21 | 13.3 | 7.6 | 15.1 | 58.3* | 29.2 | 4.9
CCn1ccnc1CN1CCCC(C(=O)c2ccc(OC)cc2OC)C1 (stereo not drawn) | 1.8 | 2.0 | -0.1 | -4.3 | 3.7 | -35.1
c1ccc(Cn2ccnc2)cc1 | 4.7 | -9.2 | 22.0 | 0.2 | -10.7 | 7.5
Clc1ccc(CSC(Cn2ccnc2)c2ccc(Cl)cc2Cl)cc1 (stereo not drawn) | -166.6 | -37.4 | 24.9 | . | 5.5 | 90.3*
CN1CCN(C(=O)O[C@H]2c3nccnc3C(=O)N2c2ccc(Cl)cn2)CC1 | -4.2 | 6.9 | 6.6 | 3.2 | -1.0 | -15.3
COc1ccc(/C=C/C(=O)c2c(O)n(CCC3=CCCCC3)c(=O)[nH]c2=O)cc1 | 5.8 | 7.3 | 16.4 | 57.9* | 10.3 | 2.6
Clc1ccc(COC(Cn2ccnc2)c2ccc(Cl)cc2Cl)cc1 (stereo not drawn) | -91.5 | -26.5 | 29.3 | 74.3* | 49.4 | 83.0*
CCCC/C(C)=C/[C@@H](NP(=O)(c1ccccc1)c1ccccc1)c1ccccc1 | 19.4 | 35.9 | 24.9 | 73.4* | 34.6 | 2.3
O=C(Nc1cccnc1)c1c(O)c2c(n(Cc3ccccc3)c1=O)CCCC2 | 15.1 | 14.7 | 19.0 | 52.4* | 23.4 | 2.6
Cc1nn(-c2ccccc2)c(Cl)c1C1C(C#N)=C(N)Oc2c1c(=O)oc1ccccc21 (stereo not drawn) | 14.5 | 20.6 | 19.6 | 108.3* | 25.6 | -38.4
COc1cc2cc(C(=O)N3CC(COS(C)(=O)=O)c4ccc(O)cc43)[nH]c2c(OC)c1OC (stereo not drawn) | . | . | . | . | . | 104.4*
O=C(c1cc(-c2ccccc2)on1)N1CCC2(CC1)OCCO2 | 1.9 | 7.6 | 0.0 | ? | 5.9 | .
CCCNC1=C(C)C(=O)C2=C(C1=O)C(COC(N)=O)[C@]1(OC)C3NC3CN21 (stereo partly drawn) | 6.4 | 2.7 | 14.2 | 109.5* | 6.3 | -10.3
CN1CCN(c2ccc(S(C)(=O)=O)cc2[N+](=O)[O-])CC1 | -5.5 | 6.9 | 32.5 | -0.1 | 5.3 | -12.7
Cc1cccc(N2C(=O)NC(=O)/C(=C/c3ccc([N+](=O)[O-])o3)C2=O)c1 | . | . | 48.3* | . | . | .
COc1cc2c(cc1OC)C(c1c(O)n(CCc3ccccc3)c(=S)[nH]c1=O)NCC2 (stereo not drawn) | 12.0 | 12.6 | . | 3.2 | 9.9 | .
O=C1NC(=O)C(CCc2ccncc2)(Cc2cccc(Cl)c2Cl)C(=O)N1c1ccc(Br)cc1 (stereo not drawn) | 2.6 | -25.9 | 26.5 | 18.1 | -8.8 | -142.7
CCN1CCN(CC(c2ccccc2)c2ccccc2)CC1 | -3.5 | 4.5 | -6.8 | 5.1 | 4.9 | -11.6
CCCCCP(=O)(O)c1ccccc1 | 12.8 | 1.1 | -12.8 | 7.0 | 9.9 | .
CC(Cc1cnccn1)NCc1c(C(=O)N2CCCCCCC2)nc2ccc(Cl)cn12 (stereo not drawn) | 8.1 | 15.8 | 4.7 | 3.0 | 5.6 | -21.7
Oc1cccc2cccnc12 | . | . | 4.6 | 94.0* | . | .
SMILES | TIM10 inh | tim10-1 inh | NALP1 inh | SKKanGAS inh | tim23-1 inh | PfHsp90 yeast 2
CCCCn1c(=O)c(C(=O)NCc2ccccc2)c(O)c2ccccc21 | -11.2 | -30.3 | 1.4 | 76.5* | 26.4 | -0.1
Cc1cccc(-n2c(C)nc3ccccc3c2=O)c1C | 7.7 | 7.8 | -4.4 | -2.8 | 11.1 | .
Cc1ccccc1C1=NCC(=S)Nc2ccc(Cl)cc21 | 5.7 | 16.7 | -78.2 | 0.6 | 9.0 | 16.3
CC1=CC(C)CC(C)OC(=O)CC(c2ccc(O)cc2)NC(=O)C(Cc2c(Br)[nH]c3ccccc23)N(C)C(=O)C(C)NC(=O)C(C)C1 (stereo not drawn) | . | . | . | . | . | 104.8*
COCc1cc(OC(=O)N(C)C)nc2c1c(C)nn2C | 17.9 | -4.2 | -0.8 | -3.1 | 7.5 | 1.3
N#CC1=C(N)Oc2c(c(=O)oc3ccccc23)C1c1cccnc1 (stereo not drawn) | -3.7 | 8.9 | 5.1 | 7.3 | 5.3 | -18.1
CCCCCCCn1c(=O)c(C(=O)Nc2cnccn2)c(O)c2ccccc21 | 7.7 | -25.1 | . | 59.5* | 33.8 | 29.6
CCCC12CN3CCN(C1)CC(CCC)(C3)C2=O | -21.5 | 5.3 | 3.9 | -1.0 | -6.5 | -1.2
CCN1CCN(Cc2cc(Br)ccc2O)CC1 | -1.4 | -2.3 | 43.0* | -0.7 | 4.0 | .
Cc1ccccc1CN1CCCN(Cc2ccc(Cl)cc2)S1(=O)=O | 6.9 | 10.6 | 17.2 | 62.8* | 21.0 | 3.4
O=C(c1ccccc1)C(CN1CCCC1)c1ccccc1 (stereo not drawn) | . | . | 94.2* | -10.0 | . | 7.6
Nc1ccccc1N=Cc1c(O)n(CCC2=CCCCC2)c(=O)[nH]c1=O | 4.8 | 12.3 | -17.2 | 12.9 | 0.5 | -8.8
O=C(/C=C/c1ccc2c(c1)OCO2)c1c(O)n(CCC2=CCCCC2)c(=O)[nH]c1=O | . | . | 21.0 | . | . | 5.8
CN1CCN(c2ccc([N+](=O)[O-])c3no[n+]([O-])c23)CC1 | . | . | . | 104.4* | . | -263.0
CCCCn1c(=O)c(C(=O)NCc2ccccc2Cl)c(O)c2ccccc21 | -0.7 | -29.1 | 15.9 | 49.6* | 4.9 | -1.9
Cc1cc(O)c2c(c1)OC(C)(C)C1=C2CC(C)CC1 (stereo not drawn) | 2.2 | 17.5 | -3.4 | 9.7 | 29.4 | -17.4
CCCC12CN3CC(CCC)(CN(C1)C3c1ccccn1)C2=O (stereo not drawn) | -5.1 | 18.5 | -3.4 | 74.9* | -2.0 | .
CCN(C=C1CC2C3CC=C4CC(O)CCC4(C)C3CCC2(C)C1=O)CC (stereo not drawn) | . | . | . | . | . | -53.8
CCCCCn1c(=O)c(C(=O)Nc2cnccn2)c(O)c2ccccc21 | 22.2 | 7.4 | 4.8 | 80.5* | 34.7 | 10.8
O=C(/C=C/c1ccc(Br)cc1)NC(=S)N1C[C@H]2C[C@H](C1)c1cccc(=O)n1C2 | 4.1 | 5.2 | -6.8 | 2.0 | 0.8 | 4.8
CCCCn1c(=O)c(C(=O)NCc2ccco2)c(O)c2ccccc21 | 2.7 | -4.5 | 11.8 | -10.5 | -9.2 | 2.5
C[C@@H]1C(=O)O[C@@H]2[C@H](O)C34[C@@H]5OC(=O)C3(O[C@H]3OC(=O)[C@H](O)C34[C@H](C(C)(C)C)[C@H]5O)[C@@]12O (stereo partly drawn) | -1.5 | -18.4 | 14.7 | 4.6 | -0.3 | -18.2
CCCCCn1c(=O)c(C(=O)NCc2ccc(Cl)cc2)c(O)c2ccccc21 | -10.3 | -4.9 | 2.2 | 16.8 | 14.1 | 26.0

Screening data (PubChem)
